Assay results taken from PubChem BioAssay (NCI).
This is part of a sample that, as a whole, favours compounds with a hit. Of some 79,000 tested, about 15% had one in any assay. Active and inactive are the calls of the source. No stated cut-off is given here; in the data, active means growth inhibition above about 70%; inactive means the rest.

Key:
[1] = NCI Yeast Anticancer Drug Screen. Data for the rad50 strain (AID 155);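 further: 0% = growth of vehicle-only cultures of the same strain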; conditions: S. cerevisiae rad50 strain growth inhibition, hits give high values
Outline: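 DNA repair mutant yeast, compound exposure, growth read-out; inhibition is taken relative to vehicle.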

[2] = NCI Yeast Anticancer Drug Screen. Data for the mec2-1 strain (AID 157); conditions: S. cerevisiae mec2-1 strain, hits give high values
Outline: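 Cells of the genetically defined mec2-1 yeast strain are incubated with test compound. Inhibition of growth is calculated against vehicle-treated controls.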

[3] = NCI Yeast Anticancer Drug Screen. Data for the sgs1 mgt1 strain (AID 161);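 further: 0% = growth of cultures given vehicle only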; conditions: S. cerevisiae sgs1 mgt1 strain, hits give high values
Outline: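 Read-out: growth inhibition vs vehicle controls. Cells: mutant yeast strain deficient in DNA damage repair.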

[4] = NCI Yeast Anticancer Drug Screen. Data for the cln2 rad14 strain (AID 165);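 further: 0% = growth equal to vehicle treated cultures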; conditions: S. cerevisiae cln2 rad14 strain, hits give high values
Outline: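 The screen exposed genetically defined yeast (cln2 rad14) to test compounds and scored growth inhibition relative to vehicle-treated controls.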

[5] = NCI Yeast Anticancer Drug Screen. Data for the bub3 strain (AID 167); conditions: S. cerevisiae bub3 mutant strain, hits give high values
Outline: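 In this screen, a yeast mutant lacking normal mitotic checkpoint function is challenged with compound. Relative growth versus vehicle gives the inhibition value.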

[6] = NCI Yeast Anticancer Drug Screen. Data for the mlh1 rad18 strain (AID 175); conditions: S. cerevisiae mlh1 rad18 strain growth inhibition, hits give high values
Outline: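 Compound-treated yeast growth, normalised to vehicle controls. Strain bears defined DNA repair mutations.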

[7] = at 5.0 µM (retest, dose inferred, filed as 0.5)
[8] = at 50.0 µM (retest, dose inferred, filed as 5.0)

Measured: growth inhibition

CC(=O)Nc1ccc(-c2ccccc2)cc1[N+](=O)[O-]
inactive: [1]; [7] -3% | [1]; [8] 4% | [1]; at 50.0 µM 14.9% | [2]; [7] -4% | [2]; [8] 0% | [2]; at 50.0 µM 16.6% | [3]; [7] -2% | [3]; [8] 0% | [3]; at 50.0 µM -24.1% | [4]; [7] 0% | [4]; [8] -7% | [4]; at 50.0 µM -113% | [5]; [7] 1% | [5]; [8] 5% | [5]; at 50.0 µM 44.4% | [6]; [7] -2% | [6]; [8] 2% | [6]; at 50.0 µM 41.7%

C(=N\NC1=NCCN1)/c1cccc2cc3ccncc3nc12
inactive: [1]; [7] 8% | [1]; [8] 66% | [2]; [7] 7% | [2]; [8] 60% | [3]; [7] -4% | [3]; [8] 63% | [4]; [7] -6% | [4]; [8] 53% | [5]; [7] -12% | [5]; [8] 27% | [6]; [7] -9% | [6]; [8] 53%
active: [1]; at 50.0 µM 86.5% | [2]; at 50.0 µM 91% | [3]; at 50.0 µM 83.8% | [4]; at 50.0 µM 88% | [5]; at 50.0 µM 87.7% | [6]; at 50.0 µM 82.5%

O=C(Oc1ccc(Cl)cc1)Oc1ccc(Cl)cc1
inactive: [1]; [7] -13% | [1]; [8] 16% | [1]; at 50.0 µM 3.55% | [2]; [7] -10% | [2]; [8] 4% | [2]; at 50.0 µM 16.7% | [3]; [7] 0% | [3]; [8] 25% | [3]; at 50.0 µM 14.3% | [4]; [7] -2% | [4]; [8] 36% | [4]; at 50.0 µM 16.9% | [5]; [7] -1% | [5]; [8] -23% | [5]; at 50.0 µM 18.3% | [6]; [7] 6% | [6]; [8] 12% | [6]; at 50.0 µM 17.1%

O=C1c2ccccc2C(=O)C2(C(c3ccccc3)c3ccccc3)N=NCC12 (stereo not given)
inactive: [1]; [7] -5% | [1]; [8] 15% | [1]; at 50.0 µM 4.15% | [2]; [7] -1% | [2]; [8] -7% | [2]; at 50.0 µM 11.9% | [3]; [7] 0% | [3]; [8] 18% | [3]; at 50.0 µM 7.95% | [4]; [7] 5% | [4]; [8] 5% | [4]; at 50.0 µM -7.15% | [5]; [7] 27% | [5]; [8] 42% | [5]; at 50.0 µM 30.1% | [6]; [7] 13% | [6]; [8] 21% | [6]; at 50.0 µM 12.2%

C=CCc1ccc(OC(=O)CCl)c(OC)c1
inactive: [1]; [7] 1% | [1]; [8] 23% | [1]; at 50.0 µM 64.8% | [2]; [7] 1% | [2]; [8] 9% | [2]; at 50.0 µM 27.8% | [3]; [7] -1% | [3]; [8] 5% | [3]; at 50.0 µM 12.6% | [4]; [7] 2% | [4]; [8] 8% | [4]; at 50.0 µM 28.8% | [5]; [7] -2% | [5]; [8] 3% | [5]; at 50.0 µM 18.6% | [6]; [7] 0% | [6]; [8] 26%
active: [6]; at 50.0 µM 81.7%

Nc1nc(SCc2ccccc2)c2ncn(CCCl)c2n1
active: [4]; at 50.0 µM 70.3%
inactive: [1]; [7] -3% | [1]; [8] 0% | [1]; at 50.0 µM 1.4% | [2]; [7] -4% | [2]; [8] 2% | [2]; at 50.0 µM 15.3% | [3]; [7] -9% | [3]; [8] 1% | [3]; at 50.0 µM 17.6% | [4]; [7] -4% | [4]; [8] -1% | [5]; [7] -2% | [5]; [8] -7% | [5]; at 50.0 µM -2.15% | [6]; [7] -2% | [6]; [8] 3% | [6]; at 50.0 µM 20.9%

COc1cc[c]([Sn]([c]2ccc(OC)cc2)([c]2ccc(OC)cc2)[c]2ccc(OC)cc2)cc1
inactive: [1]; [7] 1% | [1]; [8] 1% | [2]; [7] 6% | [2]; [8] 6% | [3]; [7] -5% | [3]; [8] -5% | [4]; [7] -9% | [4]; [8] -9% | [5]; [7] 6% | [5]; [8] 6% | [6]; [7] -14% | [6]; [8] -14%
active: [1]; at 50.0 µM 80.5% | [2]; at 50.0 µM 85.3% | [3]; at 50.0 µM 80.8% | [4]; at 50.0 µM 85.8% | [5]; at 50.0 µM 82.3% | [6]; at 50.0 µM 78.8%

O=S(c1ccccc1)c1c(Cl)c(Cl)nc(Cl)c1Cl (stereo not given)
active: [1]; [7] 97% | [1]; [8] 99% | [1]; at 50.0 µM 99.2% | [2]; [7] 99% | [2]; [8] 99% | [2]; at 50.0 µM 99.6% | [3]; [7] 99% | [3]; [8] 99% | [3]; at 50.0 µM 99.5% | [4]; [7] 95% | [4]; [8] 99% | [4]; at 50.0 µM 99.6% | [5]; [7] 98% | [5]; [8] 99% | [5]; at 50.0 µM 99.5% | [6]; [7] 99% | [6]; [8] 99% | [6]; at 50.0 µM 99.5%

Oc1ccc(C2CCc3ccccc32)cc1 (stereo not given)
inactive: [1]; [7] -6% | [2]; [7] -36% | [3]; [7] -7% | [4]; [7] -11% | [5]; [7] -28% | [6]; [7] -7%
active: [1]; [8] 98% | [1]; at 50.0 µM 99.6% | [2]; [8] 98% | [2]; at 50.0 µM 99.8% | [3]; [8] 98% | [3]; at 50.0 µM 99.1% | [4]; [8] 98% | [4]; at 50.0 µM 99.3% | [5]; [8] 94% | [5]; at 50.0 µM 99.5% | [6]; [8] 98% | [6]; at 50.0 µM 99.4%

O=[N+]([O-])c1ccc(S(=O)(=O)Cc2ccccc2)c2nonc12
active: [1]; [8] 99% | [1]; at 50.0 µM 99% | [2]; [8] 99% | [2]; at 50.0 µM 98.8% | [3]; [8] 99% | [3]; at 50.0 µM 99% | [4]; [8] 98% | [4]; at 50.0 µM 96.3% | [5]; [8] 99% | [5]; at 50.0 µM 98.4% | [6]; [8] 99% | [6]; at 50.0 µM 98.2%
inactive: [1]; [7] 6% | [2]; [7] 11% | [3]; [7] 10% | [4]; [7] -11% | [5]; [7] 2% | [6]; [7] 6%
